The source of these data is ChEMBL document CHEMBL3988442, “University of Dundee, Small-Polar-MMV Screening Library” (2021).

The whole screen tested about 48,000 compounds, of which about 13,000 (27%) showed an effect of 50% or more. The list shows a part of the results.

The subject of the experiment is Wolbachia pipientis. Kind of experiment: Anti-Wolbachia Cell-Based Screen. Format: functional. Further details: scale not given: in the data most compounds retested in dose-response had high values. Particulars: 5 µM.
As for `Cc1ccc(C(=O)N2CCC3(CC2)COC(COc2ccccn2)C3)o1.O=C(O)C(F)(F)F` (configuration not stated), the “Percent Effect” value is listed as 2.842%.

For the compound `CCOc1ccc(C(=O)NS(=O)(=O)c2cncc(Br)c2)cc1OC`, the “Percent Effect” value is given as -12.86%.

Regarding `CCc1cnc(CN(C(C)=O)C2CCN(CC(=O)N3CCCC3)C2)o1` (configuration not stated), the “Percent Effect” value stood at 113.8%.

Turning to `CS(=O)(=O)c1ccc(CNC(=O)NCC2CCOC2)cc1` (configuration not stated), the “Percent Effect” value is -15.52%.

For `CC(C)CN1CCCn2nc(CNC(=O)CN3CCOC3=O)cc2C1`, the “Percent Effect” value is 1.752%.

On to `Cc1cccc(CNC2CC(=O)N(CCc3cccc(Cl)c3)C2)n1` (configuration not stated), for which the “Percent Effect” value was 115.9%.

Turning to `CN(C)CCN(Cc1ccccc1)C(=O)CN1CCCNC1=O`, the “Percent Effect” value stood at -13.77%.

Take `Cc1ccc(-c2nc(CNC3CCc4ncnn4C3)co2)cc1` (configuration not stated): the “Percent Effect” value is 77.78%.

Turning to `Cc1cc(-c2c(C)c(-c3cnn(C)c3)nc(N)c2C#N)oc1C`, the “Percent Effect” value was 17.25%.

In the case of `CNC(=O)c1[nH]nc2ccc(I)cc12`, the “Percent Effect” value is 8.904%.

As for `Cc1noc(C)c1S(=O)(=O)N1C[C@@H](C(=O)O)[C@H](c2ccccn2)C1`, the “Percent Effect” value is listed as -14.24%.

`O=S(=O)(NCC1CCN(c2cnccn2)CC1)C1CC1`: the “Percent Effect” value was 99.54%.

For the compound `COC(=O)C(C)(C)NC(=O)c1scnc1Cl`, the “Percent Effect” value is listed as 4.833%.

Take `CN1CCCN(S(=O)(=O)c2cn(C)cn2)c2cc(F)ccc21`: the “Percent Effect” value is given as -12.29%.

As to `CN(Cc1ccsc1)C(=O)CN1CCOC(Cn2cncn2)C1` (configuration not stated), the “Percent Effect” value is reported as 122.3%.

Consider `COc1cc(N2CCCn3cnc(COCCO)c3C2)ncn1`, for which the “Percent Effect” value was -11.76%.

With `N#Cc1cc(F)ccc1CN1CCCCC1Cn1cncn1` (configuration not stated), the “Percent Effect” value was found to be 7.796%.

Take `N#Cc1ccc(C(=O)N(C2CC2)C2CC(=O)NC2=O)cc1` (configuration not stated): the “Percent Effect” value is -1.854%.

As for `CC(C)O[C@H]1CN(Cc2cnc3c(-c4ccccc4)cnn3c2)C[C@@H]1O`, the “Percent Effect” value stood at 3.276%.

For the compound `CN1C[C@@H](n2cnc(-c3ccccc3)c2-c2ccccn2)C[C@H]1C(=O)O`, the “Percent Effect” value stood at -24.01%.

Regarding `Cc1cnn(CC2CCCN2c2nn3cc(C)nc3s2)c1` (configuration not stated), the “Percent Effect” value worked out at 9.552%.

As to `O=C([C@@H]1Cc2[nH]cnc2CN1CC1CC1)N1CCCC1`, the “Percent Effect” value is given as 2.393%.

Regarding `O=C(Nc1cc(-c2cccnc2)no1)C1CCC1`, the “Percent Effect” value is given as 9.123%.

As to `COCCCN(Cc1ccncc1)C(=O)CSc1ccc(F)cc1`, the “Percent Effect” value was -0.07203%.

`Cc1cccc(CN2C(=O)CO[C@@H]3CN(C4CCOCC4)C[C@H]32)c1.O=C(O)C(F)(F)F`: the “Percent Effect” value was 109.7%.

As for `CN1CCCN(C(=O)c2cc3c(s2)CCN3C(=O)c2ccccc2)CC1`, the “Percent Effect” value is on record as -3.728%.

As for `O=C(O)C(F)(F)F.O=C(c1cccs1)N1CCOCC2(C1)CN(c1cccnc1)C(=O)CO2` (configuration not stated), the “Percent Effect” value was found to be 114.5%.

`Cc1ccc(N2CCc3ncnc(N(C)C)c3CC2)nn1`: the “Percent Effect” value is on record as 103.7%.

As to `CCc1nc(CN2CCCN(C(=O)C3CCOC3)CC2)cs1` (configuration not stated), the “Percent Effect” value is listed as 3.952%.

For the compound `Cc1noc(NC(=O)c2ccc(OC(F)(F)F)cc2)n1`, the “Percent Effect” value is recorded as 14.41%.

For the compound `O=S(=O)(c1cccs1)N1CCN2C[C@H](OCC3CC3)C[C@H]2C1`, the “Percent Effect” value is given as 12.99%.

`COc1ccc(OC)c(-n2cnnc2COC(C)C)c1`: the “Percent Effect” value turned out to be -1.207%.

On to `CCOc1ccnc(N2CCN(C(=O)c3cccc(C#N)c3)CC2)n1`, for which the “Percent Effect” value is listed as 3.478%.

Turning to `CCS(=O)(=O)N1C[C@H]2CN(Cc3ccc(OC)cc3)C(=O)[C@H]2C1`, the “Percent Effect” value came to 106.9%.

As for `Cc1cnn(CC2CN(c3cnc4ccccc4n3)CCO2)c1` (configuration not stated), the “Percent Effect” value is -7.583%.

Turning to `CS(=O)(=O)N1CCC(OCCCc2ccccc2)C1` (configuration not stated), the “Percent Effect” value is listed as -9.606%.

In the case of `CC1CCN(c2ccc(CNC(=O)NCCn3ccnc3)cn2)CC1`, the “Percent Effect” value is reported as 0.6283%.

As for `O=C(c1cc(Cl)c[nH]c1=O)N1C[C@@H]2CC[C@H](C1)N(Cc1ccccc1)C2`, the “Percent Effect” value came to 80.73%.

Turning to `O=C(O)C(F)(F)F.O=C(O)C(F)(F)F.O=C(O)C(F)(F)F.c1ccc(CN2Cc3[nH]nc(COc4cccnc4)c3C2)nc1`, the “Percent Effect” value turned out to be 6.723%.

On to `CC(C)(C)c1n[nH]cc1CNC1CCC(C(F)(F)F)CC1.Cl` (configuration not stated), for which the “Percent Effect” value amounted to 89.77%.

With `Cc1cn(Cc2ccccc2)nc1N`, the “Percent Effect” value was determined as 112.8%.

For the compound `COc1ccccc1CCNC(=O)CN1CCCC1c1noc(C)n1` (configuration not stated), the “Percent Effect” value amounted to -5.748%.

Consider `Cc1csc(N2CCCN(Cc3ccn(C)c(=O)c3)CC2)n1`, for which the “Percent Effect” value was 2.494%.

As to `Cc1cn2nc(N3CCCC3Cn3cccn3)sc2n1` (configuration not stated), the “Percent Effect” value is reported as 112.3%.

Take `CCCc1nnc(NC2CCN(CCO)CC2)o1`: the “Percent Effect” value is recorded as -14.34%.

For the compound `CNS(=O)(=O)c1ccccc1N1CCN(C(=O)C(C)C)CC1`, the “Percent Effect” value was found to be -15.34%.

For `CC(CNC(=O)c1cc(N2CCNC2=O)ccc1F)c1ccccc1` (configuration not stated), the “Percent Effect” value is -2.028%.

In the case of `Cc1ccccc1Oc1ncccc1CNS(C)(=O)=O`, the “Percent Effect” value was determined as -1.022%.

Regarding `CN(C)c1cccc(C(=O)N2C[C@H]3CC[C@@H]2CN(C(=O)C2CCC2)C3)c1`, the “Percent Effect” value was -25.57%.

As to `CC(C)C(=O)N1CCCC12CCCN(C(=O)c1ccno1)C2` (configuration not stated), the “Percent Effect” value is -3.277%.

Take `COC(=O)c1ccc(N2CCN(C(=O)C(C)C)C(C)C2)cc1` (configuration not stated): the “Percent Effect” value is recorded as 1.031%.

Regarding `Cc1cnn(CCNCc2csc(-c3ccc4c(c3)OCO4)n2)c1`, the “Percent Effect” value was -11.61%.
